Most compounds without a hit are left out; they make up all but 2.5% or so of the library.
Pol kappa inh-1 – inhibitors of human DNA polymerase kappa; 400,000 tested, 0.53% active; purified Pol kappa, fluorescent DNA synthesis assay, 10 min; Potency, µM (doses to about 107 µM), without a hit: at the top dose activity, negative = inhibition, hits mostly inhibitors; further: on the % scale 0 is the no-effect control and ±100 the full control effect
Target sequence (Q9UBT6 whole entry, looked up): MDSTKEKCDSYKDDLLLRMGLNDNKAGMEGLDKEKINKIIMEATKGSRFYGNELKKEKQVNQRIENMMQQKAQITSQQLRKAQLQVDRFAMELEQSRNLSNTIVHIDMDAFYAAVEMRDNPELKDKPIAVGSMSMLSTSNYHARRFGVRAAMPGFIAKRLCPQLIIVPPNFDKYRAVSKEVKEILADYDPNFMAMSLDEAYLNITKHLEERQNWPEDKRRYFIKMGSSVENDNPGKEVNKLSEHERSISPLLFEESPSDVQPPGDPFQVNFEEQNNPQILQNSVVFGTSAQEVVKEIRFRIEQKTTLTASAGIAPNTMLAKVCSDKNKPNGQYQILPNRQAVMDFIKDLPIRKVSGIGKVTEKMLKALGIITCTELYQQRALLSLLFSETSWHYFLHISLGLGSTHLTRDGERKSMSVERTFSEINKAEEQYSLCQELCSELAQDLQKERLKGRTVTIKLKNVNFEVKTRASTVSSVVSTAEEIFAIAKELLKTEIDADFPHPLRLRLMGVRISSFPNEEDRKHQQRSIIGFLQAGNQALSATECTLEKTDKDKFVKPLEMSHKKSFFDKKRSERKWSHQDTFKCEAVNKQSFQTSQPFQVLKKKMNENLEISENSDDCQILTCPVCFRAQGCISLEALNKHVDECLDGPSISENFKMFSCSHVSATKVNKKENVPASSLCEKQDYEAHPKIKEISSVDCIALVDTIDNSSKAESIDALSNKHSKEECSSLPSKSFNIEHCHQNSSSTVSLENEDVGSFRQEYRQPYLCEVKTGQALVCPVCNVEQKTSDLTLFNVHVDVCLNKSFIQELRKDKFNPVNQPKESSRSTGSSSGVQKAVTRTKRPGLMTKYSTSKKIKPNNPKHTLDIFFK
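Activity was followed as the change in fluorescence between reads at 0 and 10 min after starting the reaction with 50 nM substrate. Beforehand, 10 nM polymerase had been preincubated with compound for 15 min at room temperature.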
APE1 inh – blocks human APE1 abasic DNA cleavage. P27695. recombinant APE1, TAMRA/BHQ-2 abasic DNA cleavage fluorescence. Potency, µM (top dose mostly 65.8 µM), without a hit: top-dose activity change, negative = inhibition, usual class: inhibitors. 350,000 tested, 0.35% active;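 further: plate controls were vehicle for no effect and reference inhibitor for full effect; nearly all actives have a fitted effect of over 55% in size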
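Measures dequenching upon AP-site incision of a 5'-TAMRA/3'-BHQ-2 THF-containing duplex, 50 nM; human APE1 0.75 nM after 15 min room-temperature exposure to compound; kinetic three-point read at one-minute spacing.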
POLB inh – DNA polymerase beta (human) inhibition. 340,000 tested, 1.3% active. Potency, µM (series often up to 114 µM), for the others: at the highest dose activity change, negative = inhibition, hits mostly inhibitors. Pol beta primer extension/strand displacement, fluorescence kinetic; further: on the % scale 0 is the no-effect control and ±100 the full control effect
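Pol beta (10 nM) was preincubated with compound for 15 min at room temperature. The reaction was then started with 50 nM substrate and read immediately and after a further 10 min at room temperature.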
Pol eta inh-1 – inhibitors of human DNA polymerase eta. recombinant Pol eta, fluorescent DNA replication assay. Potency, µM (highest dose often 114 µM), for inactives: at the highest dose activity change, negative = inhibition, actives largely listed as inhibitors. 390,000 tested, 1.2% active; further: on the % scale 0 is the no-effect control and ±100 the full control effect
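Fluorescent replication assay: 50 nM final substrate added after a 15 min room-temperature compound preincubation with 10 nM enzyme. Signal taken at 0 min and again at 10 min.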
L3MBTL1 block – inhibitors of human L3MBTL1; AlphaScreen L3MBTL1–H3K9me1 peptide binding; Potency, µM (doses to about 57.1 µM), without a hit: at the top dose activity, negative = inhibition, actives largely listed as inhibitors; 230,000 tested, 0.66% active; AID 485360; further: on the % scale 0 is the no-effect control and ±100 the full control effect; nearly all actives have a fitted effect of over 60% in size
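L3MBTL1 50 nM + b-AHA-H3(1-15)K9me1 75 nM, 30 min RT; compound added, 30 min RT; streptavidin donor/Ni-chelate acceptor beads 10 ug/mL each final, 30 min RT dark; AlphaScreen read.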
Pol iota inh – DNA polymerase iota (human) inhibition; Q9UNA4; Pol iota fluorescent replication assay, 10 min; Potency, µM (top dose mostly 115 µM), without a hit: at the highest dose activity, negative = inhibition, usual class: inhibitors; 390,000 tested, 1% active; AID 588590
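Fluorescent replication assay read twice, at 0 min and 10 min after adding 50 nM (final) substrate. Enzyme (10 nM) and compounds were first incubated 15 min at room temperature; enzyme-free buffer wells were negative controls.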
PGK validate – validation of Trypanosoma brucei phosphoglycerate kinase inhibitors | AID 686980 | TbPGK coupled GAPDH assay, Kinase-Glo luminescence | shares compounds with Pol kappa inh-1 | Potency, µM (series often up to 57.5 µM), without a hit: at the top dose activity change, negative = inhibition, usual class: inhibitors | 500 tested, 79% active; further: on the % scale 0 is the no-effect control and ±100 the full control effect; nearly all actives have a fitted effect of over 65% in size
POLI cherry-pick – Confirm cherry-picked inhibitors of human polymerase iota; shares compounds with Pol kappa inh-1; Pol iota primer extension, TAMRA/BHQ fluorescence; Potency, µM, most hits filed as inhibitors; 1,500 tested, 77% active; AID 720496
Pol kappa inh-2 – Pol kappa (human) inhibition, cherry-pick confirmation; 920 tested, 76% active; purified Pol-kappa, fluorescent strand-displacement substrate; shares compounds with Pol eta inh-1; Potency, µM, usual class: inhibitors; AID 720501
Pol eta inh-2 – confirmation of human DNA polymerase eta inhibitors | shares compounds with Pol eta inh-1 | Pol eta primer extension, TAMRA/BHQ fluorescence, 10 min | Potency, µM, hits mostly inhibitors | 2,600 tested, 64% active | AID 720502
Starred values were filed as active, the others as inactive; ? = inconclusive; . = not tested or not shown; [ ] = remark or other dose. The call rests on the fitted dose curve; in most records, active means well fitted curve in the direction sought with a large enough effect; inconclusive means small, poorly fitted or top-dose-only effect, or another doubt; inactive means no such curve, though single readings can be large; an effect the other way counts as inactive or inconclusive. Potency means the concentration at half of the fitted maximal effect.

SMILES | Pol kappa inh-1 | APE1 inh | POLB inh | Pol eta inh-1 | L3MBTL1 block | Pol iota inh | POLI cherry-pick | Pol eta inh-2 | others
CO[C@@]1(NC(=O)CSCC#N)C(=O)N2C(C(=O)O)=C(CSc3nnnn3C)CSC21 (stereo partly drawn) | -4.1%[60.1 µM] | -2.4% | . | . | . | . | . | .
O=C(O)CN1C(=O)/C(=C\c2cc(Br)ccc2OCc2ccc(Cl)cc2)SC1=S | -2.8% | -7.6% | ? | 22.4µM* | . | -5.7% | ? | 47.8*
O=C1NC(=S)S/C1=C/c1ccc(N2CCOCC2)o1 | ? | 2.6% | 14.1µM* | ? | 31.6µM* | 79.4µM* | 37.7* | 75.7* | Pol kappa inh-2=84.4*
N#Cc1ccc(-c2csc(N3CCC(C(N)=O)CC3)n2)cc1 | . | -3.3% | . | . | . | . | . | .
COc1ccc(Cc2nc(C)cc(Cl)n2)cc1[N+](=O)[O-] | ? | 29.3% | 2.1% | -10.9% | 4.7% | 92.5% | . | .
O=C(Nc1nc2ccccc2s1)c1cc(-c2ccco2)nc2ccccc12 | -4.5% | 5.3% | -0.1% | ? | -14.8% | ? | . | .
COc1ccc(C2OCC3(COC(C)=O)C(C)C=C(C)C2C3C)cc1 (stereo not drawn) | -11.5%[19.4 µM] | -0.8% | . | . | . | . | . | .
O=C1/C(=C\c2cc([N+](=O)[O-])ccc2O)SC(=S)N1Cc1ccc(Cl)cc1 | -3.7% | ? | 3.16µM* | ? | . | ? | 33.6* | 23.9*
O=[N+]([O-])c1cc2ccccc2c(O)c1O | . | . | . | 4.47µM* | . | . | 11.9* | 7.57* | Pol kappa inh-2=2.12*
CC(/C=C1\SC(=S)N(c2ccc(C(=O)O)cc2)C1=O)=C\c1ccccc1 | -37.4% | -2.5% | -23.8% | 22.4µM* | . | 20µM* | 37.7* | 42.6*
Cc1ccc(C)n1-c1sc2c(c1C(=O)O)CCCC2 | 50.1µM* | ? | 14.1µM* | 7.94µM* | ? | ? | 59.7* | 26.9*
CCC(Sc1nc2ccsc2c(=O)n1Cc1ccc(C(=O)O)cc1)C(=O)Nc1cc(Cl)ccc1C (stereo not drawn) | . | . | . | ? | . | . | 67* | . | Pol kappa inh-2=67*
O=C(CSc1nc2ccccc2n1CCc1ccccc1)c1ccc(O)c(O)c1 | ? | 0.891µM* | 0.501µM* | 3.16µM* | 3.16µM* | 2.82µM* | 2.99* | 3.01* | PGK validate=1.46µM*
CC(C)=C1C(=O)NN(c2cccc(Cl)c2)C1=O | -24.0% | -1.1% | -3.4% | -8.5% | -2.3% | 152.3% | . | .
O=C(O)c1[nH]c2ccccc2c1C(c1cc(Br)ccc1O)c1c(C(=O)O)[nH]c2ccccc12 | ? | 1.6% | 79.4µM* | 50.1µM* | -8.4% | ? | ? | ?
CCc1nnc(NS(=O)(=O)c2ccc(N/C=C\C(=O)c3ccc4ccccc4c3)cc2)s1 | -27.3% | -3.1% | ? | 50.1µM* | 0.7% | ? | ? | 75.7*
COc1ccccc1C(CCN(Cc1cccs1)C(C)=O)c1ccco1 (stereo not drawn) | -36.2% | 1.1% | 28.2µM* | 25.1µM* | -2.4% | 22.4µM* | ? | 75.7*
CCCCCCCOc1ccc(CC(=O)NO)cc1 | 3.1% | . | . | . | . | 15.3% | . | .
